For 39 molecules, Inhibition results are on record in ChEMBL document CHEMBL4296182, “CO-ADD screening of NIH NCI Diversity Set V”.

Structures are written as SMILES.

The experiment deals with Staphylococcus aureus. The experiment in a line: Antibacterial activity against Staphylococcus aureus MRSA ATCC 43300 (CO-ADD:GP_020); MIC in CAMBH media using NBS plates, by Resazurin F(560/590). Format: functional. The conditions noted are these: Concentration 20 uM, ASSAY_TEST Inhibition of Bacterial Growth, detection method Resazurin, Fluorescence (ex560/em590), MEDIA CAMHB, plate type 384well, CORNING #3640, time 18 hr.
By Inhibition is commonly meant the relative decrease from the control value, in per cent. As to `COc1ccc(NC2=CC(=S)NC(C)(C)C2)cc1`, the Inhibition is given as 11.18%.

On to `CC1(c2ccc3ccccc3c2)CCC(=O)O1` (centres undefined), for which the Inhibition turned out to be 11.1%. Turning to `O=C(O)c1nc2nc(Cl)c(Cl)nc2[nH]1`, the Inhibition was -9.71%. In the case of `C1=CC2(C=C1)OC21CCC2(C=CC3(C2)OC3C2CCCCC2)CC1` (centres undefined) it was -4.93%; in that of `O=P(O)(O)c1cc(-c2ccccc2)oc1-c1ccccc1`, -4.92%. With `O=C(O)c1ccccc1C(=O)Nc1ccccc1[N+](=O)[O-]`, the Inhibition came to 3.12%. The figure for `NC(=O)c1nc2c([nH]c1=O)CCCC2` is 15.95%. Take `Cc1n[nH]c2c([N+](=O)[O-])c(=O)[nH]c(=O)n12`: the Inhibition amounted to 3.86%. The figure for `Cc1ccncc1C(N)=O` is 0.11%; for `N=C(N)Nc1nc2cc([N+](=O)[O-])ccc2[nH]1` it is 9.17%. In the case of `CSC1=NC=C(C#N)C2=NC(c3ccc(Cl)cc3)NN12` (centres undefined), the Inhibition is on record as -1.38%.

In the case of `O=C(Nc1cccc(-c2ccccc2)c1)N1CCN(C(=O)Nc2cccc(-c3ccccc3)c2)CC1`, the Inhibition is reported as 26.71%. In the case of `CCCNC(=O)c1ccccc1C(=O)NC1(C(=O)NCCC)CCCC1` it was 14.23%; in that of `CC1=NN(c2ccccc2)C(=O)C1C(=S)SC1CC(=O)NC1=O` (centres undefined), 3.9%. Consider `CSc1nc(O)c(Nc2cccc(Cl)c2)c(O)n1`, for which the Inhibition was 7.02%. In the case of `CSc1nc2nc(C(O)c3ccccc3)nc-2c[nH]1` (centres undefined) it was 9.64%; in that of `S=C(SCc1cc(Cl)cc2c1OCOC2)N1CCSCC1`, 8.1%. With `CC(=O)O.COc1ccc2nccc(/C=C/c3ccnc4ccc(OC)cc34)c2c1`, the Inhibition was 1.03%. Consider `O=C(NC1(N2CCOCC2)CC1)c1ccc(Cl)cc1`, for which the Inhibition is reported as 6.77%. With `O=C(Nc1cccc2c1N(C(=O)c1ccco1)CCC2)c1ccco1`, the Inhibition was 23.38%. In the case of `CCOC(=O)C1(C#N)C(=O)CS/C1=N/c1ccccc1Cl` (centres undefined) it was 19.69%; in that of `NC(CSC1(c2cccc3ccccc23)c2ccccc2-c2ccccc21)C(=O)O` (centres undefined), 9.31%. The figure for `CCN(CC)CCNC(=O)C(Cl)=C1C(Cl)=C(Cl)C(Cl)=C1Cl` is 7.61%; for `CCC1=C(c2ccc(OC)cc2)CCC(C(=O)O)C1C` (centres undefined) it is 20.78%; for `Cc1ccc(CC#N)c(-c2c(CC#N)ccc(C)c2C)c1C` it is 10.31%. In the case of `CCOC(=O)c1c(C)nc(C)c(C(=O)OCC)c1-c1cccnc1` it was -3.54%. Regarding `N=C(N)NC(=N)Nc1ccc(O)cc1`, the Inhibition stood at 11.3%. In the case of `CC1(C)N=C(N)N=C(NCCCOc2ccc([N+](=O)[O-])cc2)N1.CCS(=O)(=O)O`, the Inhibition worked out at 25.11%. The figure for `COc1cccc(OCC(O)CN2CCN(c3ccc(Cl)cc3)CC2)c1` (centres undefined) is 13.17%; for `O=CN/C=C\c1cc(O)ccc1O` it is -18.33%; for `CN1CCC(=C2c3ccccc3C(O)c3ccccc32)CC1` (centres undefined) it is 1.61%.

`Cc1cc(=O)[nH]/c(=N/N=C2/CCCCC2C)[nH]1` (centres undefined): the Inhibition is 22.54%. In the case of `COc1cc(C(=O)OC(C)CN2CCOCC2)cc(OC)c1OC` (centres undefined) it was 13.82%; in that of `Nc1nc2cc([N+](=O)[O-])ccc2[nH]1`, 15.13%.

Regarding `COc1cc2c(=O)n3c4c(cccc4c2cc1OC)CC3`, the Inhibition was found to be 9.4%. In the case of `Nc1nc(N)nc(-c2ccccc2-c2nc(N)nc(N)n2)n1` it was 10.97%. In the case of `O=C1c2cccc(Sc3ccccc3)c2C(=O)c2c(Sc3ccccc3)cccc21` it was 13.79%. In the case of `O=S(=O)(O)c1ccc2c(c1)C(C(Cl)(Cl)Cl)OC(C(Cl)(Cl)Cl)O2` (centres undefined) it was 10.71%; in that of `CC1=C(C(N)=O)S(=O)(=O)c2ccccc21`, 7.64%.
